This passage reports growth inhibition results from PubChem BioAssay (NCI).

Compounds without any hit were thinned out: in the full panel of roughly 79,000, 15% have a hit. A number with no mark means an inactive call. Calls of active or inactive are those of the source. Rule as the data show it: active = growth inhibition above about 70%; inactive = the rest.

The first test can be described thus: NCI Yeast Anticancer Drug Screen. Data for the wt1 strain (AID 149).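 Also: 0% = growth of vehicle-treated wt1 cultures.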 The conditions noted are these: S. cerevisiae wt1 strain (SPY 50644) growth inhibition; at 11.0 µM; hits give high values. Summed up:
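Yeast wt1 strain exposed to compounds; growth inhibition measured relative to vehicle-treated controls.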
With `O=[N+]([O-])c1cc[n+]([O-])cc1`, the growth inhibition is -10%.
In the case of `CC1(C)CC(=O)C(/C=N/c2nc(-c3ccccc3)cs2)=C(O)C1`, the growth inhibition was 6%.
Regarding `Nc1nc(N)c2nc(CNc3ccc(C(=O)NC(CCC(=O)O)C(=O)O)cc3F)cnc2n1` (stereo unspecified), the growth inhibition was 17%.
On the same count and under the same terms, with `COC(=O)CC1(O)C(/C=C/c2ccccc2)C(C(=O)OC)C(=O)C(C(=O)OC)C1C(=O)OC` (stereo unspecified) the figure was 1%; with `CC(C)(C)c1ccc(NS(=O)(=O)c2ccc(N)cc2)cc1`, 3%.
Turning to `CCN(CC)CCNc1ccc([N+](=O)[O-])c2nc3ccccc3c(N)c12`, the growth inhibition is -13%.
Still for that read-out and setting: with `CCCCN(CCCC)C(=O)/C=C/c1ccccc1` the figure was 11%.
Same read-out and setting: then `O=c1[nH]c(-c2ccccc2)nc2c1sc1nc3ccccc3n12`, with -20%.
Same read-out and setting: with `O=[N+]([O-])c1ccc2c(c1)/C(=N/N=C1c3ccccc3Cc3ccccc31)c1cc([N+](=O)[O-])cc([N+](=O)[O-])c1-2` the figure was 99% (active).
For `CC(C)C(C)/C=C\C(C)C1CCC2C3=CC=C4CC(O)CCC4(C)C3CCC21C` (stereo unspecified), the growth inhibition is 0%.
With `O=C1Nc2ccc(Br)cc2C1=Nc1ccc2c(c1)OCO2`, the growth inhibition was -12%.
Regarding `CCCCOCn1c(=O)[nH]c(=O)c2cc(Br)ccc21`, the growth inhibition is -58%.
On the same count and under the same terms, with `Cc1ccc(S/C(=C\C(=O)O)c2ccccc2)cc1` the figure was -8%; with `O=[N+]([O-])/C=C/c1cc(Cl)c(/C=C/[N+](=O)[O-])cc1Cl`, 43%.
Same read-out and setting: with `Cc1cc(S(=O)(=O)Nc2nnc3cnc4ccccc4n23)c(S)cc1Cl` the figure was 4%; with `O=C(/C=C/c1cc(Cl)cc(Cl)c1O)c1cccc(O)c1`, 50%; with `NC1CCCCC1N.Nc1c(N=Nc2ccc(-c3ccc(N=Nc4cc(S(=O)(=O)[O-])c5ccccc5c4N)cc3)cc2)cc(S(=O)(=O)[O-])c2ccccc12.[OH3+].[OH3+].[Pt+4]`, 26%.
Same read-out and setting: then `COC(=O)CCC(NC(=S)N/N=C(\C)c1ccccn1)C(=O)OC` (stereo unspecified), with 2%; and `NC(=O)C(=O)NNc1ccccc1`, with 45%; and `COc1cc(C2SCC(=O)N2c2ccc(-c3ccc(-n4c(-c5ccccc5)nc5ccccc5c4=O)cc3)cc2)ccc1O` (stereo unspecified), with -1%.
As for `COc1ccc(/C=C/c2sc3ccccc3[n+]2CCCCI)cc1OC`, the growth inhibition was -6%.
For the molecule `Cc1c(C(C)C)cc(OCCO)cc1C(C)C`, the growth inhibition was -3%.
In the case of `Cc1cc(NCCCCCCCCNc2cc(C)nc3cc(N)ccc23)c2ccc(N)cc2n1`, the growth inhibition is 92% (active).
As to `C=C(Cl)COC(=O)Nc1cccc(Cl)c1`, the growth inhibition is 1%.
On the same count and under the same terms, then `CC(=O)OC1CC2C(C)(C)C(=O)C=C[C@]2(C)C2CCC3(C)C(=CCC3[C@H](CO)C[C@H](O)C(=O)C(C)(C)O)[C@]12C` (stereo partly specified), with -31%; and `COc1ccc(/C=C/C(=O)c2ccccc2)cc1OC`, with -2%.
On the same count and under the same terms, with `COc1c(O)c(C=O)c(Br)c(C=O)c1O` the figure was 4%; with `O=[N+]([O-])c1cc(Cl)cnc1Br`, 7%.
For the molecule `Cc1ccc2c(c1)C1(SC(C)C(=O)N1c1ccc(Cl)cc1)C(=O)N2` (stereo unspecified), the growth inhibition was 4%.
On the same count and under the same terms, with `COc1cc(CSc2ccc(O)cc2)cc(O)c1O` the figure was 1%.
On the same count and under the same terms, then `Cc1ccc2c3ccc4c(c3n(C)c2c1)C(=O)C=CC4=O`, with -18%; and `O=C(Nc1ccc(Cl)cc1)Nc1nnc2nc(C(C(=O)c3cccc([N+](=O)[O-])c3Cl)c3nc4nnc(NC(=O)Nc5ccc(Cl)cc5)n4[nH]c3=O)c(=O)[nH]n12`, with 3%; and `O=C(O)C1CC(c2ccccc2)=NN1c1ccccc1` (stereo unspecified), with -50%.
On the same count and under the same terms, with `CCCCc1ccc(-n2c(C)c(COC(=O)NC)c(COC(=O)NC)c2C)cc1` the figure was -13%; with `CCC(=O)c1cc(C(=O)C(=S)SC)cc(C(=O)C(=S)SC)c1`, 93% (active); with `CCn1c(O)c(C=Nc2ccccc2)s/c1=N/Nc1nc(-c2ccccc2)cs1`, 0%.
Turning to `Cc1ccccc1N=C(NO)c1ccccc1`, the growth inhibition was -6%.
In the case of `Cc1nc2ccccc2nc1NNc1ccccc1`, the growth inhibition is 14%.

The test is the same for the next values; noted with them: S. cerevisiae wt1 strain (SPY 50644) growth inhibition; at 33.0 µM; hits give high values.
Turning to `O=[N+]([O-])c1cc[n+]([O-])cc1`, the growth inhibition was -14%.
With `CC1(C)CC(=O)C(/C=N/c2nc(-c3ccccc3)cs2)=C(O)C1`, the growth inhibition was 22%.
Consider `Nc1nc(N)c2nc(CNc3ccc(C(=O)NC(CCC(=O)O)C(=O)O)cc3F)cnc2n1` (stereo unspecified), for which the growth inhibition was 50%.
Still for that read-out and setting: with `COC(=O)CC1(O)C(/C=C/c2ccccc2)C(C(=O)OC)C(=O)C(C(=O)OC)C1C(=O)OC` (stereo unspecified) the figure was -1%; with `CC(C)(C)c1ccc(NS(=O)(=O)c2ccc(N)cc2)cc1`, 3%; with `CCN(CC)CCNc1ccc([N+](=O)[O-])c2nc3ccccc3c(N)c12`, -9%.
Still for that read-out and setting: then `CCCCN(CCCC)C(=O)/C=C/c1ccccc1`, with 10%; and `O=c1[nH]c(-c2ccccc2)nc2c1sc1nc3ccccc3n12`, with -25%.
The same measure, in the same setting: then `O=[N+]([O-])c1ccc2c(c1)/C(=N/N=C1c3ccccc3Cc3ccccc31)c1cc([N+](=O)[O-])cc([N+](=O)[O-])c1-2`, with 99% (active).
As to `CC(C)C(C)/C=C\C(C)C1CCC2C3=CC=C4CC(O)CCC4(C)C3CCC21C` (stereo unspecified), the growth inhibition is -3%.
`O=C1Nc2ccc(Br)cc2C1=Nc1ccc2c(c1)OCO2`: the growth inhibition was -12%.
Consider `CCCCOCn1c(=O)[nH]c(=O)c2cc(Br)ccc21`, for which the growth inhibition is -44%.
In the case of `Cc1ccc(S/C(=C\C(=O)O)c2ccccc2)cc1`, the growth inhibition is -2%.
Consider `O=[N+]([O-])/C=C/c1cc(Cl)c(/C=C/[N+](=O)[O-])cc1Cl`, for which the growth inhibition is 42%.
The same measure, in the same setting: then `Cc1cc(S(=O)(=O)Nc2nnc3cnc4ccccc4n23)c(S)cc1Cl`, with 11%; and `O=C(/C=C/c1cc(Cl)cc(Cl)c1O)c1cccc(O)c1`, with 98% (active); and `NC1CCCCC1N.Nc1c(N=Nc2ccc(-c3ccc(N=Nc4cc(S(=O)(=O)[O-])c5ccccc5c4N)cc3)cc2)cc(S(=O)(=O)[O-])c2ccccc12.[OH3+].[OH3+].[Pt+4]`, with 35%.
On the same count and under the same terms, with `COC(=O)CCC(NC(=S)N/N=C(\C)c1ccccn1)C(=O)OC` (stereo unspecified) the figure was 47%; with `NC(=O)C(=O)NNc1ccccc1`, 57%; with `COc1cc(C2SCC(=O)N2c2ccc(-c3ccc(-n4c(-c5ccccc5)nc5ccccc5c4=O)cc3)cc2)ccc1O` (stereo unspecified), -4%.
Regarding `COc1ccc(/C=C/c2sc3ccccc3[n+]2CCCCI)cc1OC`, the growth inhibition is 33%.
In the case of `Cc1c(C(C)C)cc(OCCO)cc1C(C)C`, the growth inhibition was -7%.
On the same count and under the same terms, with `Cc1cc(NCCCCCCCCNc2cc(C)nc3cc(N)ccc23)c2ccc(N)cc2n1` the figure was 98% (active); with `C=C(Cl)COC(=O)Nc1cccc(Cl)c1`, 13%; with `CC(=O)OC1CC2C(C)(C)C(=O)C=C[C@]2(C)C2CCC3(C)C(=CCC3[C@H](CO)C[C@H](O)C(=O)C(C)(C)O)[C@]12C` (stereo partly specified), -21%.
With `COc1ccc(/C=C/C(=O)c2ccccc2)cc1OC`, the growth inhibition was 28%.
In the case of `COc1c(O)c(C=O)c(Br)c(C=O)c1O`, the growth inhibition was 17%.
`O=[N+]([O-])c1cc(Cl)cnc1Br`: the growth inhibition was 8%.
On the same count and under the same terms, then `Cc1ccc2c(c1)C1(SC(C)C(=O)N1c1ccc(Cl)cc1)C(=O)N2` (stereo unspecified), with 55%.
`COc1cc(CSc2ccc(O)cc2)cc(O)c1O`: the growth inhibition was -2%.
For the molecule `Cc1ccc2c3ccc4c(c3n(C)c2c1)C(=O)C=CC4=O`, the growth inhibition is -1%.
Take `O=C(Nc1ccc(Cl)cc1)Nc1nnc2nc(C(C(=O)c3cccc([N+](=O)[O-])c3Cl)c3nc4nnc(NC(=O)Nc5ccc(Cl)cc5)n4[nH]c3=O)c(=O)[nH]n12`: the growth inhibition was -1%.
On the same count and under the same terms, then `O=C(O)C1CC(c2ccccc2)=NN1c1ccccc1` (stereo unspecified), with -11%; and `CCCCc1ccc(-n2c(C)c(COC(=O)NC)c(COC(=O)NC)c2C)cc1`, with 99% (active).
Same read-out and setting: then `CCC(=O)c1cc(C(=O)C(=S)SC)cc(C(=O)C(=S)SC)c1`, with 98% (active); and `CCn1c(O)c(C=Nc2ccccc2)s/c1=N/Nc1nc(-c2ccccc2)cs1`, with 0%; and `Cc1ccccc1N=C(NO)c1ccccc1`, with 9%.
The same measure, in the same setting: then `Cc1nc2ccccc2nc1NNc1ccccc1`, with 17%.
